Data from the supplement of paper PMC12067093, “Discovery and optimisation of a covalent ligand for TRIM25 and its application to targeted protein ubiquitination” (Chemical Science, 2025).
Targets with the largest changes are over-represented here; the source holds about 21,000 in all.

Compound: CC1Cc2ccccc2N1C(=O)C1CCCN(C1)C(=O)CCl (mixture of isomers) [TRIM25 ligand 11 (diastereomer mixture)]
Experiment: probe-labelled cysteine peptide fold change vs DMSO (competition) (log2 fold change); higher = less target engagement (more negative = stronger competition)
Details: THP-1, incubation time: 4 h
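Note: competitive chemoproteomic profiling in live THP-1 cells with an iodoacetamide desthiobiotin (IA-DTB) probe, comparing probe-labelled peptide intensities in compound-treated cells against DMSO-treated controls.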

UniProt Q9UKF6, sequence (Q9UKF6 whole entry, looked up): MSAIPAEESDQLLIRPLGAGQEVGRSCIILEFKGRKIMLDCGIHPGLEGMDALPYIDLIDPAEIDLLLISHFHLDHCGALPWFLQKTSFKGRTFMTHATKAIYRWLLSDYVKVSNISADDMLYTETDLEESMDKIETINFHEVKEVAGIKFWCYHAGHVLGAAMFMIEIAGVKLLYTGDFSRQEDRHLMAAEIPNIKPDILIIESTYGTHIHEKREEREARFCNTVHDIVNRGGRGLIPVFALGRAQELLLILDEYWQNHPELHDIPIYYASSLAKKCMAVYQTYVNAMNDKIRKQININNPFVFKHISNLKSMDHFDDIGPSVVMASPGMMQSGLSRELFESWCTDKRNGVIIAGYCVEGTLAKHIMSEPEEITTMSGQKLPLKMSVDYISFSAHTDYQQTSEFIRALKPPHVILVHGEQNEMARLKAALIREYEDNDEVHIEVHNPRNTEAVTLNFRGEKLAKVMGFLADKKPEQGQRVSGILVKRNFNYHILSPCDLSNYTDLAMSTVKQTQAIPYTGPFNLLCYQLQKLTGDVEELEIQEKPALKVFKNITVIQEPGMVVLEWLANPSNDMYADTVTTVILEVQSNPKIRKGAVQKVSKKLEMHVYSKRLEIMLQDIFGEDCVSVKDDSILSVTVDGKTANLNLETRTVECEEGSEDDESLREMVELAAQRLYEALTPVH
UniProt Q9UJV9, sequence (Q9UJV9 whole entry, looked up): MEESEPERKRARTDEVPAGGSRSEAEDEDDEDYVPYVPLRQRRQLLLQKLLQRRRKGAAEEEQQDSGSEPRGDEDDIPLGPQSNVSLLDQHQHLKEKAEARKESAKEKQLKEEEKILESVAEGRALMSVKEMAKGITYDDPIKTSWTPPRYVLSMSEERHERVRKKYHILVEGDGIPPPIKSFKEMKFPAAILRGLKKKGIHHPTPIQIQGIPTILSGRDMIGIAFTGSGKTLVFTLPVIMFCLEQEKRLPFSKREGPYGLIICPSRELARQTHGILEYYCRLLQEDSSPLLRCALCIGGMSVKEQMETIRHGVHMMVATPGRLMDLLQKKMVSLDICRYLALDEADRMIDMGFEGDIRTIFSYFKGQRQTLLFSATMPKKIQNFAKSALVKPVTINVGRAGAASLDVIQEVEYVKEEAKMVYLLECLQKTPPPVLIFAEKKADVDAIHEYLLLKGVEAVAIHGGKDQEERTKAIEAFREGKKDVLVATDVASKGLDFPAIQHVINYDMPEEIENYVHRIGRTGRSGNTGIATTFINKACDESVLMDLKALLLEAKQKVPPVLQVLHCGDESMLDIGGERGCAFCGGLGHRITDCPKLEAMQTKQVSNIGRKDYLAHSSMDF
UniProt Q7L2E3, sequence (Q7L2E3 whole entry, looked up): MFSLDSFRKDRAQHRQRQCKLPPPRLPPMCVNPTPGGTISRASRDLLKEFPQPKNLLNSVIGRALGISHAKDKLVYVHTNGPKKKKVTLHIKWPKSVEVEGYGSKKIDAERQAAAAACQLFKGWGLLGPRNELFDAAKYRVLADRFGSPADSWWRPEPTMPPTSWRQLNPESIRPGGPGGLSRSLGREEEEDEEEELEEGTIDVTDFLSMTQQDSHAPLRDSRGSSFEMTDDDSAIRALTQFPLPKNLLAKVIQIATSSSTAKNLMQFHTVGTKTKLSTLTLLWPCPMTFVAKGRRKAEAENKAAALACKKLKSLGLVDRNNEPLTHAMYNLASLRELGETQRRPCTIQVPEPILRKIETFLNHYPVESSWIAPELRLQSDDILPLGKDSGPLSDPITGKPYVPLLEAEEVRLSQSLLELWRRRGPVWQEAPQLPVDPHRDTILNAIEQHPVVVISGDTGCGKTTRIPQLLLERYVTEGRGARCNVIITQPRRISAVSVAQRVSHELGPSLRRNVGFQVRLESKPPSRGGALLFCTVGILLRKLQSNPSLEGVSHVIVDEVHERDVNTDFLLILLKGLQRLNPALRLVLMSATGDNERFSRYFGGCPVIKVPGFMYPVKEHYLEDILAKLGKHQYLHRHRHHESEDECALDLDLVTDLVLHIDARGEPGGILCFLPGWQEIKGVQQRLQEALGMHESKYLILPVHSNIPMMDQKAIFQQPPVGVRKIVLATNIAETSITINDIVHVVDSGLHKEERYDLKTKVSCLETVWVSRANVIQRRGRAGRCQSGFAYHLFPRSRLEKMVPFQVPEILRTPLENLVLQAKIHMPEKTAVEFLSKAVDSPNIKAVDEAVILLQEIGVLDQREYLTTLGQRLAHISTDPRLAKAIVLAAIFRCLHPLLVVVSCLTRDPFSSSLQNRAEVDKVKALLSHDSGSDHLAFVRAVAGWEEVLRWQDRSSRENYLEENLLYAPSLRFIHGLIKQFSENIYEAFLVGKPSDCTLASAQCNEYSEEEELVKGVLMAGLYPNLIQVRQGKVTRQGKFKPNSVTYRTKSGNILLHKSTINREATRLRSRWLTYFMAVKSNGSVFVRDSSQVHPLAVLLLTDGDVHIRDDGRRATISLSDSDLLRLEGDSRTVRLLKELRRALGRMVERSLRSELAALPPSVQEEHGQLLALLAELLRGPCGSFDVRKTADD
UniProt Q9GZR7, sequence (Q9GZR7 whole entry, looked up): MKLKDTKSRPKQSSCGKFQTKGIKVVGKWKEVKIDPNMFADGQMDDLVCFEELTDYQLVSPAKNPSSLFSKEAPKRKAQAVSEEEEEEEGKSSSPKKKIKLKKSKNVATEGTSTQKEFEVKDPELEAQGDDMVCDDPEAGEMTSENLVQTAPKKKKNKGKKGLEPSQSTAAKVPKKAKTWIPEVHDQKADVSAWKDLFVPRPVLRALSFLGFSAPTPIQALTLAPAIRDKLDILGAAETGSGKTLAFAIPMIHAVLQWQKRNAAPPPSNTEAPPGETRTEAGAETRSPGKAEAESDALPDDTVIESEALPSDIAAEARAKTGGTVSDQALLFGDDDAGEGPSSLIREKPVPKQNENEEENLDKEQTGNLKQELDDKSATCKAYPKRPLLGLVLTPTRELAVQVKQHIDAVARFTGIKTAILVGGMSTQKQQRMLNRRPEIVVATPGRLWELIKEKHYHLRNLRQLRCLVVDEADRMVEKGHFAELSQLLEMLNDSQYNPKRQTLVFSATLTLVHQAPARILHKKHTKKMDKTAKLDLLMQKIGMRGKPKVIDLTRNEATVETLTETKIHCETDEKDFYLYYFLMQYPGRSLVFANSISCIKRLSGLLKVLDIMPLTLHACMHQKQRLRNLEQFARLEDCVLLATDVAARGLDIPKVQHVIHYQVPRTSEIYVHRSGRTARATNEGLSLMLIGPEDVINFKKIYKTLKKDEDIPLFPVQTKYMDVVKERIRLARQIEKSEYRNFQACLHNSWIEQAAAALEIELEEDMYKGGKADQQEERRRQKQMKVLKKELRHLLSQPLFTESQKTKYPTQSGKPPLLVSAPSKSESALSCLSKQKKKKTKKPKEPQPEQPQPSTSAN
UniProt A2RUS2, sequence (A2RUS2 whole entry, looked up): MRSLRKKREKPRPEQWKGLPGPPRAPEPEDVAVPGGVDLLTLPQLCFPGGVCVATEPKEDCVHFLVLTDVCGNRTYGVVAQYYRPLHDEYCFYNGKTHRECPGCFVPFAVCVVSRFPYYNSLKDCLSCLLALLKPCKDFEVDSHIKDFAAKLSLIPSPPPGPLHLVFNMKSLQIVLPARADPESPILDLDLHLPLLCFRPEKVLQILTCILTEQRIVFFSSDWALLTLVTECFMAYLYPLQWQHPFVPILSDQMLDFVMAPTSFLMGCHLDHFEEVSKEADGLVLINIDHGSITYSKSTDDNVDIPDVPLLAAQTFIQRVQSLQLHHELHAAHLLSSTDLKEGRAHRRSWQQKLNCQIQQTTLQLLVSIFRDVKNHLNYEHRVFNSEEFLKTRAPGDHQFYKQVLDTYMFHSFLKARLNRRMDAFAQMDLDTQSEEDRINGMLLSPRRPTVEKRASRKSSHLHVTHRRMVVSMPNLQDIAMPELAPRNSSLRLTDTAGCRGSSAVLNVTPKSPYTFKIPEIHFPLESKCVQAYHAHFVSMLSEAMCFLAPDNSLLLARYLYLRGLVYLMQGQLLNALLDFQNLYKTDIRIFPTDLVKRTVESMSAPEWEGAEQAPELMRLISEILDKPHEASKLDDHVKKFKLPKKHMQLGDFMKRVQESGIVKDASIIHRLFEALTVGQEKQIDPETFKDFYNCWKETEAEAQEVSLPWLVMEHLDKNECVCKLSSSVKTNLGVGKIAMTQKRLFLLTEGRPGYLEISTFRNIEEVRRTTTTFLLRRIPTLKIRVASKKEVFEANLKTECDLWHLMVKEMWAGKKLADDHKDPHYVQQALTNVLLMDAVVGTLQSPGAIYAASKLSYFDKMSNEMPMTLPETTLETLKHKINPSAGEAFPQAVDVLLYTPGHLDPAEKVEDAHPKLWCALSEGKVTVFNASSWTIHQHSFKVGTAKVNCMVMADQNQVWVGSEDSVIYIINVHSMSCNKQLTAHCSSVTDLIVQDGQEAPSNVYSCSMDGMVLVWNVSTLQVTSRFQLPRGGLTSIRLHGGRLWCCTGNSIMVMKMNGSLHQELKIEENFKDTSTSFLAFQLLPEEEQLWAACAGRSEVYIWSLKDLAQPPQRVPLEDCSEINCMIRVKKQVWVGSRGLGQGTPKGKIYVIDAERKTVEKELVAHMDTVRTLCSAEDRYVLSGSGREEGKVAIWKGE
UniProt P51452, sequence (P51452 whole entry, looked up): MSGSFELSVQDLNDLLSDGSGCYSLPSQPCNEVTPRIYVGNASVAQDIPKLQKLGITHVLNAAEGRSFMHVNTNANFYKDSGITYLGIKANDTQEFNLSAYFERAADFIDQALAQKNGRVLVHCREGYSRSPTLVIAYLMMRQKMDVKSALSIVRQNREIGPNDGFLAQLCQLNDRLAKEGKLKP
UniProt Q9NUI1, sequence (Q9NUI1 whole entry, looked up): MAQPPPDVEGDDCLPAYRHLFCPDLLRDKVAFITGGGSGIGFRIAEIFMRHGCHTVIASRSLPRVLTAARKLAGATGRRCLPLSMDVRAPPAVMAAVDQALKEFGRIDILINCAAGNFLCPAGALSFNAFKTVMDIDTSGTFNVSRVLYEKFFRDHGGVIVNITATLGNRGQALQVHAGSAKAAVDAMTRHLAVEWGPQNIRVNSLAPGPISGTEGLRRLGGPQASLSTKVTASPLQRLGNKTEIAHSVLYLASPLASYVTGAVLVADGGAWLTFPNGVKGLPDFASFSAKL

In the case of “DDX42_Q86XP3_339+346_ELCQQIHAECK (UniProt Q86XP3)”, the “probe-labelled cysteine peptide fold change” value (10 µM) is reported as -0.0625 and the “probe-labelled cysteine peptide fold change” value (50 µM) is reported as -0.045.
In the case of “DOK3_Q7L591_323_LPELTRPQPCPLPR (UniProt Q7L591)”, the “probe-labelled cysteine peptide fold change” value (10 µM) is reported as 0.463 and the “probe-labelled cysteine peptide fold change” value (50 µM) is reported as -0.185.
In the case of “DDX28_Q9NUL7_453_DILLCTDIASR (UniProt Q9NUL7)”, the “probe-labelled cysteine peptide fold change” value (10 µM) is reported as 0.0908 and the “probe-labelled cysteine peptide fold change” value (50 µM) is reported as 0.0393.
“CRELD1_Q96HD1_229_CSGPEESNCLQCK (UniProt Q96HD1)” was tested, and the “probe-labelled cysteine peptide fold change” value (10 µM) was 0.0143 and the “probe-labelled cysteine peptide fold change” value (50 µM) was -0.197.
In the case of “DDX17_Q92841_166+199_GGDVCPKPVFAFHHANFPQYVMDVLMDQHFTEPTPIQCQGFPLALSGR (UniProt Q92841)”, the “probe-labelled cysteine peptide fold change” value (10 µM) is reported as -0.612 and the “probe-labelled cysteine peptide fold change” value (50 µM) is reported as -0.604.
For “DDX24_Q9GZR7_599_SLVFANSISCIK (UniProt Q9GZR7)”, the “probe-labelled cysteine peptide fold change” value (10 µM) was 0.479 and the “probe-labelled cysteine peptide fold change” value (50 µM) was 0.567.
“DDX3X_O00571_128_WCDKSDEDDWSK (UniProt O00571)” was tested, and the “probe-labelled cysteine peptide fold change” value (10 µM) was -0.422 and the “probe-labelled cysteine peptide fold change” value (50 µM) was -0.388.
With CTSZ_Q9UBR2_179_ECHAIR (UniProt Q9UBR2) the “probe-labelled cysteine peptide fold change” value (10 µM) was -0.116 and the “probe-labelled cysteine peptide fold change” value (50 µM) was 0.567.
“DLGAP5_Q15398_129_YRPDMPCFLLSNQNAVK (UniProt Q15398)” was tested, and the “probe-labelled cysteine peptide fold change” value (10 µM) was -0.299 and the “probe-labelled cysteine peptide fold change” value (50 µM) was -0.594.
With “DENND4B_O75064_180_GEGTPHTYCR (UniProt O75064)” the “probe-labelled cysteine peptide fold change” value (10 µM) was 0.0109 and the “probe-labelled cysteine peptide fold change” value (50 µM) was 0.131.
“CORO7_P57737_75_VAHLGCHSDLVTDLDFSPFDDFLLATGSADR (UniProt P57737)” was tested, and the “probe-labelled cysteine peptide fold change” value (10 µM) was 0.031 and the “probe-labelled cysteine peptide fold change” value (50 µM) was 0.0305.
With “DUS3L_Q96G46_396_TVEVDFVDINVGCPIDLVYKK (UniProt Q96G46)” the “probe-labelled cysteine peptide fold change” value (10 µM) was -0.169 and the “probe-labelled cysteine peptide fold change” value (50 µM) was -0.11.
In the case of “DENND3_A2RUS2_1094_DTSTSFLAFQLLPEEEQLWAACAGR (UniProt A2RUS2)”, the “probe-labelled cysteine peptide fold change” value (10 µM) is reported as 1.22 and the “probe-labelled cysteine peptide fold change” value (50 µM) is reported as -0.0979.
“DUS3L_Q96G46_358_RHQCEDIFGVQLEGAFPDTMTK (UniProt Q96G46)” was tested, and the “probe-labelled cysteine peptide fold change” value (10 µM) was 0.0341 and the “probe-labelled cysteine peptide fold change” value (50 µM) was 0.0134.
“DLEC1_Q9Y238_256_LEDSCR (UniProt Q9Y238)” was tested, and the “probe-labelled cysteine peptide fold change” value (10 µM) was 0.892 and the “probe-labelled cysteine peptide fold change” value (50 µM) was 0.979.
“CPSF3_Q9UKF6_223_FCNTVHDIVNR (UniProt Q9UKF6)” was tested, and the “probe-labelled cysteine peptide fold change” value (10 µM) was -0.0667 and the “probe-labelled cysteine peptide fold change” value (50 µM) was -0.11.
With “DDX42_Q86XP3_382_ALQEGAEIVVCTPGR (UniProt Q86XP3)” the “probe-labelled cysteine peptide fold change” value (10 µM) was 0.0737 and the “probe-labelled cysteine peptide fold change” value (50 µM) was 0.0996.
“DOK3_Q7L591_493_KGPAPCDRP (UniProt Q7L591)” was tested, and the “probe-labelled cysteine peptide fold change” value (10 µM) was -0.0118 and the “probe-labelled cysteine peptide fold change” value (50 µM) was 0.0304.
In the case of “DHCR24_Q15392_393_CLQQALHTFQNDIHVYPIWLCPFILPSQPGLVHPK (UniProt Q15392)”, the “probe-labelled cysteine peptide fold change” value (10 µM) is reported as 0.14 and the “probe-labelled cysteine peptide fold change” value (50 µM) is reported as -0.425.
“DECR2_Q9NUI1_22_HLFCPDLLR (UniProt Q9NUI1)” was tested, and the “probe-labelled cysteine peptide fold change” value (10 µM) was 0.0413 and the “probe-labelled cysteine peptide fold change” value (50 µM) was -0.0816.
For “DHX30_Q7L2E3_286_LSTLTLLWPCPMTFVAK (UniProt Q7L2E3)”, the “probe-labelled cysteine peptide fold change” value (10 µM) was -0.558 and the “probe-labelled cysteine peptide fold change” value (50 µM) was -0.944.
For “DCTPP1_Q9H773_110_CRVDLPLAVLSK (UniProt Q9H773)”, the “probe-labelled cysteine peptide fold change” value (10 µM) was -0.361 and the “probe-labelled cysteine peptide fold change” value (50 µM) was -0.184.
With “DDB2_Q92466_322_VYSASQWDCPLGLIPHPHR (UniProt Q92466)” the “probe-labelled cysteine peptide fold change” value (10 µM) was 0.0907 and the “probe-labelled cysteine peptide fold change” value (50 µM) was -0.0149.
“CPSF4_O95639_162_RVICVNYLVGFCPEGPSCK (UniProt O95639)” was tested, and the “probe-labelled cysteine peptide fold change” value (10 µM) was -0.292 and the “probe-labelled cysteine peptide fold change” value (50 µM) was 0.0715.
In the case of “DDX41_Q9UJV9_540_ACDESVLMDLK (UniProt Q9UJV9)”, the “probe-labelled cysteine peptide fold change” value (10 µM) is reported as -0.0247 and the “probe-labelled cysteine peptide fold change” value (50 µM) is reported as -0.111.
For “DNM1L_O00429_300_LLMHHIRDCLPELK (UniProt O00429)”, the “probe-labelled cysteine peptide fold change” value (10 µM) was -0.355 and the “probe-labelled cysteine peptide fold change” value (50 µM) was -0.178.
In the case of “CPNE8_Q86YQ8_118_HDFLGQVFCTLGEIVGSQGSR (UniProt Q86YQ8)”, the “probe-labelled cysteine peptide fold change” value (10 µM) is reported as 0.132 and the “probe-labelled cysteine peptide fold change” value (50 µM) is reported as 0.595.
In the case of “DHX37_Q8IY37_616_LCVVATNVAETSLTIPGIK (UniProt Q8IY37)”, the “probe-labelled cysteine peptide fold change” value (10 µM) is reported as -0.0366 and the “probe-labelled cysteine peptide fold change” value (50 µM) is reported as 0.0989.
In the case of “CTR9_Q6PD62_196_TNPGCPAEVR (UniProt Q6PD62)”, the “probe-labelled cysteine peptide fold change” value (10 µM) is reported as -0.0355 and the “probe-labelled cysteine peptide fold change” value (50 µM) is reported as 0.0417.
With “CPNE2_Q96FN4_265_DSVPLEFECINPK (UniProt Q96FN4)” the “probe-labelled cysteine peptide fold change” value (10 µM) was -0.22 and the “probe-labelled cysteine peptide fold change” value (50 µM) was -0.165.
In the case of “DENR_O43583_44_VLYCGVCSLPTEYCEYMPDVAK (UniProt O43583)”, the “probe-labelled cysteine peptide fold change” value (10 µM) is reported as -0.0798 and the “probe-labelled cysteine peptide fold change” value (50 µM) is reported as -0.0802.
For “DYNC1H1_Q14204_1977_MLSAVSQQVQCIQEALREHSNPNYDK (UniProt Q14204)”, the “probe-labelled cysteine peptide fold change” value (10 µM) was -0.708 and the “probe-labelled cysteine peptide fold change” value (50 µM) was -0.193.
With “DHX15_O43143_774_IAPQYYDMSNFPQCEAKR (UniProt O43143)” the “probe-labelled cysteine peptide fold change” value (10 µM) was -0.432 and the “probe-labelled cysteine peptide fold change” value (50 µM) was -0.211.
For “CSNK1A1_P48729_249_MSTPVEVLCK (UniProt P48729)”, the “probe-labelled cysteine peptide fold change” value (10 µM) was -0.305 and the “probe-labelled cysteine peptide fold change” value (50 µM) was -0.401.
“DUSP3_P51452_171_EIGPNDGFLAQLCQLNDR (UniProt P51452)” was tested, and the “probe-labelled cysteine peptide fold change” value (10 µM) was -0.408 and the “probe-labelled cysteine peptide fold change” value (50 µM) was -0.0736.
With “CORO7_P57737_691_IVWVCDGR (UniProt P57737)” the “probe-labelled cysteine peptide fold change” value (10 µM) was 0.154 and the “probe-labelled cysteine peptide fold change” value (50 µM) was 0.334.
